Assay results: PubChem BioAssay (Tox21)
Results filed as inconclusive are left out. Unmarked numbers belong to inactive results. Active and inactive are the calls of the source. Calls come from the whole dose curve; as a rule, active = well fitted activation curve with a large enough effect in the repeat runs; inconclusive = weak or mixed curves; inactive = flat fitted curve, though single readings scatter.

Experiment: A CellTox Green Cytotoxicity Assay to monitor cytotoxicity in HEK293 cells - 40 hour (AID 1224871); note: nearly all actives have a fitted effect of over 45% in size
Details: CellTox Green fluorescence; series mostly up to 76.8 µM; cytotoxicity increase: at the top concentration
Source text: National Center for Advancing Translational Sciences [NCATS]
NIH Chemical Genomics Center [NCGC]
U.S. Environmental Protection Agency [EPA]
National Institutes of Environmental Health Sciences [NIEHS]
National Toxicology Program [NTP]
Cell-based models are critical for drug discovery. Determining the natural cytotoxic effects resulting from test compounds is an essential research activity. A CellTox Green Cytotoxicity Assay to monitor cytotoxicity in real time of continues cell culture during 40 hours of the compound treatment was used to screen Tox21 10K library compounds in Hek293 cells. CellTox Green Cytotoxicity Assay is a nonlytic, homogeneous, biofluorescent method to measure cytotoxicity in cell culture after experimental manipulation. The assay system uses a proprietary asymmetric cyanine dye that is excluded from viable cells but preferentially stains the dead cell's DNA. […] Viable cells produce no appreciable increases in fluorescence. Therefore, the fluorescence signal produced by the binding interaction with dead cell DNA is proportional to cytotoxicity.
The mixture of Hek293 cell suspension and reagents were dispensed at 600cells/6 ul/well in 1536-well tissue culture treated black solid bottom plates using a Multidrop dispenser. After the assay plates were incubated at a 37 C/5% CO2 incubator for 5 hours, 23 nL of compounds dissolved in DMSO, positive and negative controls was transferred to the assay plate by a pintool work station. The plates were incubated at 37 C for 40 hours. The fluorescence intensity were measured at 0h, 8h, 16h, 24h, 32h and 40h time points using ViewLux plate reader during compound treatment.
% is set by controls: 0 for no effect and ±100 for the full control effect; potency is the fitted concentration of half-maximal effect.

Compound	cytotoxicity increase	Potency
CC1NCCOC1c1ccccc1 (stereo not given)	0.484% [at 35.3 µM]	
CC(=O)OCC1=C(C(=O)O)N2C(=O)[C@@H](N)[C@H]2SC1	-4.55% [at 15.8 µM]	
O=C/C=C/c1ccco1	7.84%	
C[C@]12C=CC(=O)C=C1CC[C@@H]1[C@@H]2CC[C@@]2(C)[C@H]1CC[C@]2(C)O	-11.6% [at 35.3 µM]	
Cl/C=C/CCl	10.5%	
CCc1cc(OC)c(C[C@H](C)N)cc1OC	-3.49%	
O=c1[nH]c2ccccc2o1	6.06%	
CCCN1CCC[C@@H]2Cc3nc(N)ncc3C[C@H]21		16.9 µM (active)
C=C(C)[C@H]1CN[C@H](C(=O)O)[C@H]1CC(=O)O	-14% [at 35.3 µM]	
CCN[C@@H](C)Cc1ccccc1	-20.7%	
C/C=C/CC#N		56.2 µM (active)
CN(C)C(=O)Oc1cc(OC(=O)N(C)C)cc(C(O)CNC(C)(C)C)c1 (stereo not given)	-48.7% [at 35.3 µM]	
CCNP(=S)(OC)O/C(C)=C/C(=O)OC(C)C (stereo not given)	-7.78%	
ClCOCCl	-6.36%	
O=P(O)(O)CN(CP(=O)(O)O)CP(=O)(O)O	32.5% [at 15.8 µM]	
CC(C)(C)NC[C@H](O)c1ccc(O)cc1Cl	9.12% [at 35.3 µM]	
BrCCc1ccccc1	-4.76%	
C#CC(C)(C)O	2.69%	
COc1ccc2c(C(=O)c3ccc(Cl)cc3)c(C)n(CC(=O)O)c2c1	-2.29% [at 35.3 µM]	
CCOC(=O)c1ncn2c1CN(C)C(=O)c1c(I)cccc1-2	-2.79% [at 35.3 µM]	

Compound	cytotoxicity increase	Potency
Cc1ccc(Cl)c(O)c1	-27.2% [at 35.3 µM]	
Clc1nc(Cl)nc(Nc2ccccc2Cl)n1	-4.12%	
C[C@H](CN1CCOCC1)C(C(=O)N1CCCC1)(c1ccccc1)c1ccccc1	22.5%	
CC[C@H](N)c1ccccc1	4.59%	
Cn1c(N)nc2c3cccnc3ccc21	-8.68%	
C[N+]1(C)CCCCC1	-15.1%	
CCN1CCCC1CNC(=O)C(O)(c1ccccc1)c1ccccc1 (stereo not given)	-2.91% [at 35.3 µM]	
C#CCOC(=O)/C=C(C)/C=C/CC(C)CCCC(C)C (stereo not given)	-5.64%	
CC(=NC#N)N(C)Cc1ccc(Cl)nc1	-9.87%	
CC(C)NCC(O)c1ccc([N+](=O)[O-])cc1 (stereo not given)	-2.64% [at 35.3 µM]	
CCN(CC)C1CCCCC1	-10.4%	
CN(CCO)CCO	18.6%	
CN1C(=O)COc2c(C(=O)NC3CN4CCC3CC4)cc(Cl)cc21 (stereo not given)	0.0837% [at 35.3 µM]	
COC(=O)[C@@H](N)CCCN/C(N)=N/[N+](=O)[O-]	-7.44% [at 35.3 µM]	
O=C(Cl)CCl	2.16%	
O=C(Cl)c1ccccc1	0.0534%	
CCC(=O)c1ccc(Cl)cc1	-22.1%	
CC(C)[N+](C)(CCC(C(N)=O)(c1ccccc1)c1ccccc1)C(C)C	-1.66% [at 35.3 µM]	
CC[C@@H](CO)NC(=O)[C@@H]1C=C2c3cccc4c3c(cn4C)C[C@H]2N(C)C1	-21.3% [at 35.3 µM]	
O=[N+]([O-])CCO	-19.7%	
